About 770 (0.77%) of roughly 100,000 compounds were called active. The list comes from a sample in which actives are over-represented; it also holds similar structures and randomly drawn compounds. Unmarked numbers belong to inactive results. Cut-off read from the data, not from the text of the source: active = inhibition above about 50%; inactive = the rest.

For this test, the target named is Gag-Pol polyprotein (Human immunodeficiency virus type 1 group M subtype B (isolate HXB2)) (UniProt P04585). Description: RNase H inhibition, HIV 1 Gag Pol polyprotein, FRET biochemical assay, screening (AID 372). The settings on record: HIV-1 RT RNase H, FRET RNA/DNA substrate fluorescence; at 10 µM; active compounds read high.
One may read the inhibition as the relative decrease from the control value, in per cent. Take `CCOc1cc(C=C2C(=O)NC(=O)NC2=O)ccc1OS(=O)(=O)c1ccc(C)cc1`: the inhibition is 17%.

Consider `O=S(=O)(Nc1nccs1)c1ccc(NC(=S)Nc2ccccc2)cc1`, for which the inhibition is 8%.

Take `O=C(NCCSc1ccccn1)c1ccc([N+](=O)[O-])cc1`: the inhibition was 0%.

Take `Cc1cc2ncn(S(=O)(=O)c3cc([N+](=O)[O-])ccc3Cl)c2cc1C`: the inhibition is 57% (active).

As for `Cc1ccc2oc(-c3ccc(C)c(NC(=O)c4cccc(Cl)c4Cl)c3)nc2c1`, the inhibition is 54% (active).

In the case of `C=CCc1ccc(OCCCOc2c(Cl)cccc2Cl)c(OC)c1`, the inhibition is 42%.

Take `NS(=O)(=O)c1ccc(CCNC(=O)/C=C/c2cccc([N+](=O)[O-])c2)cc1`: the inhibition is 4%.

Regarding `CCOc1cc(/C=C(/C#N)C(=O)Nc2cc(Cl)ccc2Cl)ccc1O`, the inhibition is 51% (active).

`O=C1NC(=S)N(c2cccc(Cl)c2Cl)C(=O)/C1=C/c1ccc(I)o1`: the inhibition is 45%.

`Cc1ccccc1N=Cc1c(O)n(Cc2ccccc2)c(=O)[nH]c1=O`: the inhibition was 57% (active).

Regarding `O=C1C(Cl)=C(Cl)C(=O)N1c1cccc(C(F)(F)F)c1`, the inhibition is 6%.

With `CCOC(=O)C1=C(C)N=c2s/c(=C\c3ccccc3O)c(=O)n2C1c1ccc(Cl)cc1` (stereo unspecified), the inhibition is 21%.

`CCOc1ccc(NC(=O)c2ccc([N+](=O)[O-])o2)cc1`: the inhibition was 17%.

Take `O=C(Nc1ccc2ccccc2c1)c1ccccc1Cl`: the inhibition was 3%.

In the case of `CC(=O)Nc1ccc(N2C(=O)/C(=C/c3ccc([N+](=O)[O-])cc3)C=C2c2ccccc2)cc1`, the inhibition was 0%.

In the case of `O=C(Nc1ccc(F)cc1)Nc1nnc(CSCc2ccccc2Cl)s1`, the inhibition is 23%.

Regarding `N#C/C(=C/c1ccc(Sc2ccccc2)o1)c1nc2ccccc2[nH]1`, the inhibition was 15%.

For `Cc1c(O)ccc(C(=O)Cc2ccccc2Cl)c1O`, the inhibition was 10%.

Take `CCOc1ccc(N(CC(=O)Nc2cccc(C(C)=O)c2)S(C)(=O)=O)cc1`: the inhibition was 51% (active).

Turning to `O=C(Nc1ccc(-c2nc3ccc(NC(=O)c4ccccc4[N+](=O)[O-])cc3[nH]2)cc1)c1ccccc1[N+](=O)[O-]`, the inhibition is 13%.

As for `Cc1ccc(/C=C2\C(=O)NC(=S)N(c3ccc(Cl)c(Cl)c3)C2=O)o1`, the inhibition was 11%.

Consider `COc1ccc([N+](=O)[O-])cc1N1C(=O)C=CC1=O`, for which the inhibition was 4%.

Turning to `Cc1ccc(N2C(=O)c3cccnc3C2=O)cc1C`, the inhibition was 50% (active).

In the case of `COc1ccccc1NC(=O)Nc1cccc2ccccc12`, the inhibition is 15%.

Consider `COc1ccc(C)cc1NC(=O)COc1cccc2ccccc12`, for which the inhibition is 21%.

On to `COc1ccc(-c2noc(-c3cccc(I)c3)n2)cc1`, for which the inhibition is 22%.

Take `CCOc1ccc(N(CC(=O)Nc2cccc(Br)c2)S(C)(=O)=O)cc1`: the inhibition was 12%.

Regarding `COc1cc(/C=C2/C(=O)NN(c3ccc(Cl)cc3)C2=O)ccc1O`, the inhibition was 23%.

As to `O=C1C=CC(=NS(=O)(=O)c2ccc(Cl)cc2)C=C1`, the inhibition was 28%.

For `COc1ccc(-n2nc3cc(C)c(N)cc3n2)cc1`, the inhibition was 22%.

Regarding `O=C(CSc1nc2ccccc2s1)Nc1ccc(Cl)cc1`, the inhibition is 37%.

`O=S(=O)(N=Nc1c(O)[nH]c2ccc(Br)cc12)c1cccc2ccccc12`: the inhibition was 9%.

For the compound `CCOc1cc(/C=N/NC(=O)C(=O)NCc2ccc(Cl)cc2)ccc1O`, the inhibition was 1%.

For `O=C(NNC(=O)c1cccc(C(=O)NNC(=O)c2ccc(Br)cc2)c1)c1ccc(Br)cc1`, the inhibition is 53% (active).

In the case of `COc1cccc(OCCn2cc(C=C3C(=O)NC(=O)NC3=O)c3ccccc32)c1`, the inhibition was 12%.

As for `c1cc2ccc3ccc(CN4CCOCC4)c4ccc(c1)c2c34`, the inhibition is 0%.

Take `Cc1cc(C)c2c(=O)[nH]c(SCC(=O)c3ccc(F)cc3)nc2n1`: the inhibition is 11%.

Regarding `Cc1cccc2c1[nH]c1nc(N/N=C\c3ccc(O)c(O)c3)nnc12`, the inhibition was 54% (active).

For the compound `CC1=NN(c2ccc(S(N)(=O)=O)cc2)C(=O)/C1=C\c1cccc([N+](=O)[O-])c1`, the inhibition is 12%.

On to `COc1ccc(N2C(=O)/C(=C\c3c(OC)cc(OC)cc3OC)C(=O)NC2=S)cc1`, for which the inhibition was 1%.

As to `C#CCSc1nncn1C(=O)/C=C/c1ccco1`, the inhibition is 19%.

Take `O=C1NC(=O)N(c2ccc3c(c2)OCO3)C(=O)/C1=C/c1ccc(Sc2ccccc2)o1`: the inhibition is 0%.

Regarding `CC1=C(C(=O)OCC2CCCCC2)C(c2ccccc2F)NC(=O)N1` (stereo unspecified), the inhibition is 17%.

For `O=C(COc1ccccc1[N+](=O)[O-])Nc1ccc2oc(-c3cccc4ccccc34)nc2c1`, the inhibition is 13%.

Regarding `CCCCOc1ccc2c(C(F)(F)F)cc(=O)oc2c1`, the inhibition was 9%.

In the case of `O=C(CN1C(=O)C2C3CCC(C3)C2C1=O)Nc1ccccc1` (stereo unspecified), the inhibition was 14%.

Take `Cc1ccc(C(=O)Nc2ccc(-c3nc4cc5ccccc5cc4[nH]3)cc2)cc1[N+](=O)[O-]`: the inhibition was 80% (active).

Take `O=C(NC(=S)Nc1cccc(-c2nc3ncccc3o2)c1)c1cccc(Cl)c1`: the inhibition was 23%.

As for `N#C/C(=C/Nc1cccc(Cl)c1Cl)c1nc(-c2ccc3c(c2)OCO3)cs1`, the inhibition is 58% (active).

For `COc1ccc(C(=O)CC(C(C)C)C(C=C(C)C)C(=O)c2ccc(OC)cc2)cc1` (stereo unspecified), the inhibition was 29%.

`Cc1ccc(-c2n[nH]c(=S)n2/N=C/c2ccc(O)cc2)cc1`: the inhibition was 9%.

Take `Cc1cccc(OCC(=O)Nc2ccccc2C(C)C)c1C`: the inhibition was 8%.

As for `Cc1ccc2nc(-c3cccc(NC(=O)c4ccc5ccccc5c4)c3)oc2c1`, the inhibition is 38%.

As for `CCOC(=O)C1=C(C)N=c2s/c(=C\c3ccc(-c4ccc(C)c([N+](=O)[O-])c4)o3)c(=O)n2C1c1ccc2c(c1)OCO2` (stereo unspecified), the inhibition is 8%.

On to `CC1CC(N(c2ccccc2)S(=O)(=O)c2ccc(Cl)cc2)c2ccccc2N1` (stereo unspecified), for which the inhibition is 60% (active).

Consider `O=C(Nc1nc2ccc3ccccc3c2s1)c1ccc(C(=O)c2ccccc2)cc1`, for which the inhibition was 18%.

As for `COc1cc(/C=C2\SC(=S)N(C3CCCCC3)C2=O)ccc1O`, the inhibition was 8%.

As for `COc1ccccc1N1C(=O)/C(=C/C(C)=C/c2ccccc2)SC1=S`, the inhibition is 13%.

On to `COc1ccc(C(=O)NC(=S)Nc2cc(-c3nc4ccccc4[nH]3)ccc2C)cc1[N+](=O)[O-]`, for which the inhibition is 18%.

`CCOc1ccc(N2C(=O)NC(=O)/C(=C\c3ccc(I)o3)C2=O)cc1`: the inhibition was 5%.

As for `Cc1ccc(C)n1-c1cc(C(=O)O)cc(C(=O)O)c1`, the inhibition is 2%.

The record behind these values is PubChem BioAssay AID372 (MTDP, 2006).
